Bioassay records (PubChem)
JMJD2A Tudor: qHTS Assay for Inhibitors of JMJD2A-Tudor Domain; AID 504339, 2011; actives 4.4% (n = 390,000); Lysine-specific demethylase 4A (Homo sapiens), O75164; Potency, µM (doses to about 114 µM), inactives show at the highest dose activity change, negative = inhibition, most hits filed as inhibitors; AlphaScreen JMJD2A-Tudor / H3K4me3 peptide binding; note: % is set by controls: 0 for no effect and ±100 for the full control effect; nearly all actives have a fitted effect of over 50% in size
PLK1 PBD inh: qHTS for Inhibitors of PLK1-PDB (polo-like kinase 1 - polo-box domain): Primary Screen. Plk1 PBD binding of FITC phosphopeptide, fluorescence polarization. actives 2.8% (n = 360,000). AID 720504, 2013. Potency, µM, for inactives: max response, negative = inhibition, most hits filed as inhibitors; note: series mostly up to about 57 µM; % is set by controls: 0 for no effect and ±100 for the full control effect; nearly all actives have a fitted effect of over 65% in size
VDR inh: Inhibitors of the vitamin D receptor (VDR): qHTS; VDR-SRC2-3 peptide fluorescence polarization, 2 h; Potency, µM, without a hit: max response, negative = inhibition, most hits filed as inhibitors; actives 0.93% (n = 400,000); AID 504847, 2011; note: % is set by controls: 0 for no effect and ±100 for the full control effect
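After 23 nl compound addition and a short centrifugation, plates sat for 2 hours at ambient temperature; polarization of fluorescence then indicated loss of VDR binding to peptide SRC2-3.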
BAZ2B inh: qHTS Assay for Inhibitors of BAZ2B; AlphaScreen BAZ2B-H3K14Ac peptide displacement; actives 4.4% (n = 360,000); Potency, µM (top dose mostly 114 µM), without a hit: top-dose activity change, negative = inhibition, actives largely listed as inhibitors; note: % is set by controls: 0 for no effect and ±100 for the full control effect; nearly all actives have a fitted effect of over 60% in size
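Protein-peptide AlphaScreen: BAZ2B 50 nM, b-H3K14Ac 50 nM, 1x PBS pH 7.4 + 0.01% Tween-20. Preincubation 30 min RT; cpd 30 min RT (top 110 uM); beads 20 min RT, light-protected.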
HP1b binding inh: HTS for Inhibitors of HP1-beta Chromodomain Interactions with Methylated Histone Tails; Potency, µM (top dose mostly 114 µM), without a hit: top-dose activity change, negative = inhibition, actives largely listed as inhibitors; Chromobox protein homolog 1 (Homo sapiens), P83916; actives 0.56% (n = 390,000); AID 540317, 2011; AlphaScreen HP1-beta / biotin-H3K9me3 peptide binding; note: nearly all actives have a fitted effect of over 70% in size
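AlphaScreen: HP1-beta (50 nM) preformed 30 min with biotin-H3(1-18)K9me3 peptide (50 nM) in PBS pH 7.4, 0.01% Tween-20. Compound added for 30 min at RT, then streptavidin donor/nickel chelate acceptor beads (10 ug/mL) for 30 min.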
L3MBTL1 inh: qHTS Assay for the Inhibitors of L3MBTL1. AlphaScreen L3MBTL1–H3K9me1 peptide binding. Potency, µM (top dose mostly 57.1 µM), for inactives: at the top dose activity, negative = inhibition, actives largely listed as inhibitors. actives 0.66% (n = 230,000). Lethal(3)malignant brain tumor-like protein 1 (Homo sapiens), Q9Y468. AID 485360, 2010; note: % is set by controls: 0 for no effect and ±100 for the full control effect; nearly all actives have a fitted effect of over 60% in size
Target sequence (Q9Y468 whole entry, looked up): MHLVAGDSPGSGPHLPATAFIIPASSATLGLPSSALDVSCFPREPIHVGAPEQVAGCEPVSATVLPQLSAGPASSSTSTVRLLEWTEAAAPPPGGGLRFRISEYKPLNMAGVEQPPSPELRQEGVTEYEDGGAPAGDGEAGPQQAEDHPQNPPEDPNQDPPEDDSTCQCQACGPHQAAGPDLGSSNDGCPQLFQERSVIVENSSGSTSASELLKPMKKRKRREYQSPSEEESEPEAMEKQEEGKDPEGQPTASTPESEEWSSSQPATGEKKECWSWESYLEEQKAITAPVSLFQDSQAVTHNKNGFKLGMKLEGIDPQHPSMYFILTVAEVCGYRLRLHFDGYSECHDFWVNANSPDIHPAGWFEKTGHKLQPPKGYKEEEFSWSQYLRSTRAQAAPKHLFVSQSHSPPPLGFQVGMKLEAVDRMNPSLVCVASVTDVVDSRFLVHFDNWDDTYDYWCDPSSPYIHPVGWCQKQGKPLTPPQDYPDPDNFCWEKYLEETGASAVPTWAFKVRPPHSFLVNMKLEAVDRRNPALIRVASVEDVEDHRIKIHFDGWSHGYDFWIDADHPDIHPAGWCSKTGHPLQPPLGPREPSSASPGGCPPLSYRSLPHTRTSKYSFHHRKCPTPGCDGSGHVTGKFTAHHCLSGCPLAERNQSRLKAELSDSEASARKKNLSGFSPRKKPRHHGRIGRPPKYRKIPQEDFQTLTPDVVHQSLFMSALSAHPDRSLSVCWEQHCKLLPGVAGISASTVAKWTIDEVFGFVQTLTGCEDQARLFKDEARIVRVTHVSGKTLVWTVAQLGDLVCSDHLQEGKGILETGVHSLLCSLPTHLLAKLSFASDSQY
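L3MBTL1 (50 nM) pre-complexed 30 min with biotinylated H3(1-15)K9me1 peptide (75 nM), then compounds added for 30 min at room temperature; AlphaScreen streptavidin donor/nickel chelate acceptor beads (10 ug/mL final) read after 30 min dark incubation.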
* hit, by the source's call; ? = inconclusive; . = no result given; ! = a repeat was not active; [ ] = remark or other dose. Most compounds without a hit are left out; they make up all but 6.9% or so of the library. Calls come from the whole dose curve; as a rule, active = well fitted curve in the direction sought with a large enough effect; inconclusive = small, poorly fitted or top-dose-only effect, or another doubt; inactive = no such curve, though single readings can be large; an effect the other way counts as inactive or inconclusive. Potency is the fitted concentration of half-maximal effect.

SMILES	JMJD2A Tudor	PLK1 PBD inh	VDR inh	BAZ2B inh	HP1b binding inh	L3MBTL1 inh
C=C(C)C1CC=C(C)CC1 (stereo unspecified)	.	.	3.9%	.	.	.
O=S(=O)(NC1=NCCCCC1)c1ccc2sc(NS(=O)(=O)c3ccc4ccccc4c3)nc2c1	-24.0%	10.6µM*	?	-27.7%	15.0%	.
N#Cc1ccccc1Cn1c(=O)n(CCCCC(=O)NCc2ccc3c(c2)OCO3)c(=O)c2ccccc21	-6.1%	.	1.5%	4.7%	20.0%	.
O=C(CCCN1C(=O)C2CC=CCC2C1=O)Nc1ccccc1F (stereo unspecified)	-1.8%	-5.0%	0.5%	-8.6%	35.8%	.
COCCCN1C(=O)C(=O)/C(=C(/O)c2ccc(OCC(C)C)cc2C)C1c1cccnc1 (stereo unspecified)	79.4µM*	-8.9%	-9.1%	-1.3%	14.6%	6.3%
O=C(CN1CCCC1)Nc1cc(F)ccc1F	-13.2%	-16.8%	-8.0%	1.5%	30.3%	6.0%
CSCC[C@H](NS(=O)(=O)c1ccc(C(C)=O)cc1)c1nnc2ccccn12	0.0%	-16.6%	15.0%	56.2µM*	46.2%	.
CC1(C)Oc2ccc3ccc(=O)oc3c2-c2cnoc21	?	-25.8%	3.5%	50.1µM*	16.4%	37.0%
N#CCCCSc1nnnn1-c1cc(C(F)(F)F)cc(C(F)(F)F)c1	.	.	2.6%	.	.	.
CCS(=O)(=O)c1ccc(N=Nc2ccc(O)c3ncccc23)c(OC)c1	20µM*	-1.5%	-8.4%	5.62µM*	50.1µM*	.
Cc1ccc2nc(NCc3ccccc3Cl)c3nnnn3c2c1	-10.3%	.	-7.7%	2.8%	20.0%	.
CCN(CC)c1ccc(N=Cc2cc(Br)ccc2O)cc1	39.8µM*	-4.9%	?	-31.6%	0.0%	.
CC(NC(=O)Cn1nc(C(=O)O)c2ccccc2c1=O)c1ccccc1 (stereo unspecified)	11.6%[11.4 µM]	29.9µM*	-15.5%	-4.9%	-9.7%	-3.5%
COC(=O)c1c(C)sc(-c2c(-c3ccc4c(c3)OCCO4)[nH]c3c2c(=O)[nH]c(=O)n3C)c1O	-13.9%	.	1.5%	-6.6%	18.2%	.
CCOc1cc(NCc2ccccc2)c2ncn(C(C)C)c2c1	50.1µM*	1.0%	-2.5%	.	?	?
COCCCNc1ccn2nc(-c3ccc(OCc4ccccc4)cc3)cc2n1	.	-1.9%	.	.	.	.
C/C(=N\NS(=O)(=O)c1ccc(C)c([N+](=O)[O-])c1)c1cccs1	-17.6%	?	-14.5%	.	16.9%	-5.8%
Cc1c(C(=O)c2ccc(Cl)cc2Cl)cnc2cc3c(cc12)OCO3	?	29.9µM*	?	7.7%	?	7.1%
Cc1ccc(S(=O)(=O)n2nc(-c3ccccc3)nc2NCc2ccccc2Cl)cc1	19.9%	.	0.5%	5.4%	51.4%	.
O=S(=O)(Nc1cccnc1)c1ccc(F)cc1	-6.8%	-5.3%	0.5%	-34.5%	38.6%	-6.6%
CCc1cccc(CC)c1NC(=S)/C(=C(\[O-])c1ccc(Cl)s1)[n+]1ccccc1	?	-17.3%	-27.7%	?	-16.3%	-10.5%
CN(C)CCO[C@](C)(c1ccccc1)c1ccccn1	.	.	-1.6%	.	.	.
O=S(=O)(N/N=C/c1cccnc1)c1ccc(Cl)c(Cl)c1	-16.2%	13.4µM*	?	-5.0%	13.1%	-3.3%
CC(=O)N1CCc2cc(Br)cc(S(=O)(=O)CCC(=O)N3CCN(c4ccccc4Cl)CC3)c21	-30.0%	.	-1.2%	13.9%	23.1%	.
Cc1nc(CN(C)c2ncnc3ccc(-c4ccc5c(c4)OCO5)cc23)cs1	89.1µM*	.	.	.	.	.
SMILES	JMJD2A Tudor	PLK1 PBD inh	VDR inh	BAZ2B inh	HP1b binding inh	L3MBTL1 inh
CCCCN1C(=O)C2(NNc3ccccc3O2)c2ccccc21 (stereo unspecified)	?	15.6%	-2.4%	44.7µM*	-23.1%	.
O=C(NCCN1CCOCC1)C1(C(F)(F)F)CC(CCCO)CCCO1 (stereo unspecified)	-6.2%	.	10.9%	.	10.4%	.
O=C(OC1CCOC1=O)c1cc(S(=O)(=O)N2CCOCC2)c(Cl)cc1Cl (stereo unspecified)	-14.3%	-1.0%	-14.3%	11.0%	13.6%	7.1%
CC(=O)Nc1ccc(-n2c(=O)c3ccccc3c3ccccc3c2=O)cc1	-2.9%	-29.2%	?	-1.4%	26.4%	4.8%
CC(=O)N1CCc2c(sc3c2c(=O)n(-c2ccc(C)cc2)c(=O)n3Cc2ccccc2C)C1	?	.	3.3%	-19.9%	-10.4%	.
CCN1CCN(c2ccc(NC(=O)CC3OC(=O)c4ccccc43)cc2C)CC1 (stereo unspecified)	.	-9.1%	.	.	.	.
Cc1ccc(CSc2nnc([C@@H]3CCCN3C(=O)OC(C)(C)C)o2)cc1	18.8%	-6.2%	-20.9%	0.0%	41.3%	5.1%
COc1ccc(C(=O)NCc2nnnn2-c2ccc(C)c(C)c2)cc1	-15.3%	.	5.2%	9.3%	17.8%[57 µM]	.
CCOC(=O)C1CCN(Cc2ccc3ccccc3c2)CC1	56.2µM*	2.9%	-7.1%	?	?	-5.8%
c1ccc(COc2ccc(OCCCNC3CCCC3)cc2)cc1	5.01µM*	-8.4%	9.0%	44.7µM*	-53.6%	.
COc1ccccc1C(c1nnnn1Cc1ccccc1)N1CCN(C2CCCC2)CC1 (stereo unspecified)	2.3%[11.4 µM]	29.9µM*	-14.5%	-32.8%	5.2%	-4.4%
CSc1ccc(CN2CCN(C(=O)CC(C)C)CC2)cc1	20µM*	-6.6%	-15.2%	79.4µM*	?	5.9%[2.29 µM]
O=C(O)c1ccc(C2Nc3ccccc3-c3nnc(SCc4ccc(Cl)cc4)nc3O2)cc1 (stereo unspecified)	?	.	-12.7%	50.1µM*	7.2%	.
O=C(CCN1CCCCC1)Nc1cccc(Cl)c1	-14.4%[11.4 µM]	26.7µM*	-12.0%	-3.2%	13.5%	.
C=CC[n+]1c(-c2ccc(OC)cc2)csc1NNC(=O)Nc1ccccc1	50.1µM*	-2.1%	-1.2%	10µM*	-34.2%	.
Cc1cc(-c2n[nH]c(=S)n2/N=C/C(Cl)=C/c2ccccc2)n[nH]1	56.2µM*	?	?	?	-17.5%	-12.7%
COc1ccccc1OCCCCCCN1CCOCC1	20µM*	-4.3%	-24.9%	50.1µM*	?	4.3%
COc1cc(/C=C(\CC(=O)O)c2nc3ccccc3s2)cc(OC)c1O	15.8µM*	-25.1%	-7.8%	-26.4%	11.6%	-8.8%
Cc1ccc2nc(-c3ccncc3)c(Nc3ccccc3C)n2c1	-17.5%	.	-9.0%	-11.4%	19.8%	.
